In all, about 350,000 compounds went through this assay and about 7,000 (2%) were called active. What follows is part of a selection rich in actives, with near analogues and random picks from the rest. Values without a mark were called inactive. Cut-off read from the data, not from the text of the source: active = activation above about 40%; inconclusive = no clear call, values can overlap the other calls; inactive = below that.
Assay: raisers of Bmi1 knock-in reporter signal – mouse ES cells, Bmi1 luciferase knock-in, single point, esBAF inhibitor project, primary screen (AID 602393);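 note: 0% = median of the plate's neutral control wells and 100% = double that signal; a rise in the Bmi1 reporter signal indicates esBAF inhibition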
Conditions: 24 h, at 12.5 µM, active compounds read high, 100% = twice the neutral-well signal

| SMILES | reporter increase |
| --- | --- |
| C/C(=N\Nc1nc2ccccc2[nH]1)c1cccs1 | 67.6% |
| O=C(CN1CCOCC1)Nc1cccc([N+](=O)[O-])c1 | -2.52% |
| COc1cccc(NC(=O)CSc2nnc(-c3cccnc3)o2)c1 | 13.3% |
| COc1cccc(NC(=O)C[C@@H]2CC[C@@H]3[C@H](COc4ccc(NC(=O)C5CCOCC5)cc4C(=O)N3C)O2)c1 | 1.18% |
| CCOC(=O)c1ccc(NC(=O)CNC(=O)c2ccco2)cc1 | -2.33% |
| Cc1cccc(CSc2nnc(C)c(=O)n2N)c1 | -7.26% |
| C[C@H](CO)N1C[C@H](C)[C@@H](CN(C)C(=O)Nc2ccccc2)Oc2ncc(C3=CCCC3)cc2C1=O | 1.19% |
| O=S(=O)(NCC[C@H]1CC[C@@H](NS(=O)(=O)c2cccc(Cl)c2)[C@@H](CO)O1)c1cccc(F)c1 | 8.34% |
| O=C(/C=C/c1ccco1)Nc1ccc(Oc2ccccc2)cc1 | 78% (active) |
| COCCNC(=O)C[C@H]1CC[C@@H]2[C@@H](COc3ccc(NC(=O)C4CCOCC4)cc3C(=O)N2C)O1 | 0.774% |
| CC(=O)c1ccc(Nc2nc(C(N)c3ccccc3)cs2)cc1 (stereo not given) | 20.6% |
| COCn1c(COc2ccccc2)nc2ccccc21 | 80.5% (active) |
| COc1cccc(NC(=O)COC(=O)/C=C/c2ccco2)c1 | -3.7% |
| Cc1ccccc1S(=O)(=O)NCC[C@@H]1CC[C@H](NC(=O)C2CC2)[C@@H](CO)O1 | -5.25% |
| C[C@@H](NC(=O)C[C@H]1CC[C@H](NS(=O)(=O)c2cccc(F)c2)[C@H](CO)O1)c1ccccc1 | -2.73% |
| COc1cccc(NC(=O)Nc2ccc(F)cc2)c1 | 47.9% (active) |
| CCOc1ccc2[nH]c(=S)sc2c1 | 27.8% |
| COc1ccc(-c2ccc([C@@H]3[C@@H](CO)N4CCCCN(C(=O)NC(C)C)C[C@H]34)cc2)cc1 | -0.595% |
| CCOc1ccc(/C=C(/C#N)c2nnc(N3CCOCC3)n2-c2ccccc2)cc1OC | 2.69% |
| C[C@H](CO)N1C[C@H](C)[C@H](CN(C)Cc2ccccn2)Oc2ncc(C#CCc3ccccc3)cc2C1=O | -3.58% |
| Cc1ccccc1-c1ccc([C@@H]2[C@H](CO)N3CCCCN(S(=O)(=O)c4ccc(F)cc4)C[C@@H]23)cc1 | -4.12% |
| O=C(CNC(=O)c1cc2c(s1)CCC2)Nc1ccccc1Br | 30.7% |
| CCn1nnc(NC(=O)c2c(OC)cccc2OC)n1 | 1.33% |
| O=C(NCc1ccccc1Cl)C1CCCO1 (stereo not given) | -4.1% |
| CC(C)n1c(=O)[nH]c2cc(C(=O)Nc3ccccc3)ccc21 | 46.7% (active) |
| COc1ccc(C(=O)Nc2ccc(C3(C#N)CCCC3)cc2)cc1OC | 44% (active) |
| CC=Cc1ccc2n(c1=O)C[C@@H]1[C@@H](CO)[C@H](C(=O)NCCCN3CCOCC3)[C@H]2N1Cc1cocn1 (mixture of isomers) | -2.98% |

| SMILES | reporter increase |
| --- | --- |
| COc1ccc(CCNC(=O)c2cc(-c3ccc4c(c3)OCO4)on2)cc1OC | 0.657% |
| CCCNC(=O)N1[C@H](C#N)[C@@H](c2ccccc2)[C@H]1CO | -3.13% |
| CO[C@@H]1CN(C)C(=O)c2cc(NC(=O)c3ccccc3F)ccc2OC[C@@H](C)N(CC2CC2)C[C@H]1C | 1.73% |
| COc1ccc(C2=NN(C(C)=O)C(c3ccccc3)C2)cc1 (stereo not given) | 53.9% (active) |
| CCCCc1nc2cc(C(=O)NCCc3cnn(C)c3)ccc2o1 | 31.5% |
| Cc1c(C(=O)NCC2CCCO2)sc2nc(-c3ccccc3)cn12 (stereo not given) | 63.8% (active) |
| CC(C)NC(=O)N(C)C[C@H]1Oc2ncc(C#CC3(O)CCCC3)cc2C(=O)N([C@H](C)CO)C[C@@H]1C | 0.475% |
| CO[C@@H]1CN(C)C(=O)c2cc(NC(=O)Nc3ccc(F)cc3)ccc2OC[C@@H](C)NC[C@@H]1C | -1.25% |
| CCOC(=O)c1[nH]c2c(c1C)C(=O)CC(c1ccc(N(C)C)cc1)C2 (stereo not given) | 51.2% (active) |
| COc1ccc(Cc2nnc(NC(=O)c3cc(OC)c(OC)c(OC)c3)s2)cc1OC | -8.39% |
| C[C@H]1CCCCO[C@@H](CN(C)Cc2ccncc2)[C@@H](C)CN([C@@H](C)CO)C(=O)c2cc(NC(=O)Nc3ccc(F)cc3)ccc2O1 | -1.97% |
| COc1ccc(NS(=O)(=O)c2ccc3oc(SCC(N)=O)nc3c2)cc1 | 4.52% |
| Oc1ccccc1-c1cc(-c2ccc(Cl)cc2)n[nH]1 | 21.6% |
| O=C(Nc1cccc2ccccc12)c1[nH]c(-c2ccccc2)c2c1C(=O)N(C1CC1)C2=O | -8.26% |
| CO[C@@H]1CN(C)C(=O)c2cc(NC(=O)c3ccc(F)cc3)ccc2OC[C@H](C)NC[C@@H]1C | 2.56% |
| O=C(C[C@H]1CC[C@H]2[C@@H](COC[C@@H](O)CN2S(=O)(=O)c2cccc(Cl)c2)O1)NC1CCCC1 | 0.9% |
| COc1ccc(Nc2ncnc3ccc(Br)cc23)c(OC)c1 | -66.9% |
| CCCn1c(=N)n(CC(=O)c2ccc(Cl)c(Cl)c2)c2ccccc21 | 3.54% |
| O=C(NC1=NCCS1)c1ccc(Cl)s1 | 56.6% (active) |
| CC(=O)c1c(C)[nH]c(C(=O)COC(=O)CCOc2ccc(C)cc2)c1C | -8.22% |
| CCC(=O)Nc1ccc2c(c1)OC[C@@H](C)N(CC1CC1)C[C@H](C)[C@H](OC)CN(C)C2=O | 2.9% |
| CCC(CC)c1nnc(NC(=O)C2=COCCO2)s1 | 53.6% (active) |
| COc1cccc(-c2cn(CC[C@@H]3CC[C@@H](NC(C)=O)[C@@H](CO)O3)nn2)c1 | -4.15% |
| Cc1ccccc1OCC(=O)Nc1nc(C)c(C(=O)N(C)C)s1 | 9.35% |
| O=C1C(=O)N(c2ccccc2)C(c2ccccc2)C1c1ccccc1 (stereo not given) | -0.185% |
| C[C@H](CO)N1C[C@H](C)[C@@H](CN(C)Cc2ccncc2)Oc2ccc(NS(=O)(=O)c3ccc(Cl)cc3)cc2CC1=O | 4.09% |
| CO[C@H]1CN(C)C(=O)c2cc(NC(=O)NC(C)C)ccc2OC[C@H](C)N(C(=O)CN(C)C)C[C@H]1C | -0.455% |

| SMILES | reporter increase |
| --- | --- |
| COCC#Cc1cnc2c(c1)C(=O)N([C@H](C)CO)C[C@@H](C)[C@@H](CN(C)C(=O)Nc1cccc(F)c1)O2 | -0.578% |
| CCOC(=O)c1cn(CC(=O)Nc2ccc(C(C)C)cc2)nn1 | -4.55% |
| COc1ccc2oc(N)c(C=O)c(=O)c2c1 | -2.61% |
| COc1ccc(C(=O)NC2=NCCS2)c(OC)c1 | -5.27% |
| O=C(Nc1ccc(F)cc1)C(=O)c1cn(CC(=O)N2CCOCC2)c2ccccc12 | 41% (active) |
| CCc1cccc(NC(=O)COC(=O)c2cc(=O)c3ccccc3o2)c1 | 8.66% |
| C[C@@H]1CN([C@@H](C)CO)C(=O)Cc2cc(NC(=O)Nc3ccc4c(c3)OCO4)ccc2O[C@H]1CN(C)S(=O)(=O)c1ccc(F)cc1 | -0.705% |
| CCCNC(=O)C[C@H]1CC[C@H]2[C@H](COc3ccc(NC(=O)CC)cc3C(=O)N2C)O1 | 2.93% |
| Cc1ccc(S(=O)(=O)N[C@H]2CC[C@H](CC(=O)NCc3ccccc3F)O[C@@H]2CO)cc1 | -2.95% |
| COc1ccccc1-c1cnn2c(N3CCOCC3)cc(C)nc12 | 57.3% (active) |
| COc1ccc(C(=O)CCC(=O)Nc2cccnc2)c(OC)c1 | -1.7% |
| O=C(c1ccco1)N1CCN(C(=O)c2cc(-c3ccccc3F)no2)CC1 | 66.3% (active) |
| COc1ccc(C2=NN(C(=O)c3ccccc3C(=O)O)C(c3ccccc3O)C2)cc1 (stereo not given) | 74.8% (active) |
| O=C(C[C@@H]1CC[C@H]2[C@@H](COC[C@@H](O)CN2CC2CC2)O1)NCc1ccc(Cl)cc1 | -7.82% |
| CCCNC(=O)N1C[C@H](O)COC[C@H]2O[C@@H](CC(=O)NCc3ccncn3)CC[C@@H]21 | -2.02% |
| COc1ccc(C(=O)COC(=O)C(O)c2ccccc2)c(OC)c1 (stereo not given) | 67.1% (active) |
| COC(=O)C[C@@H]1CC[C@H]2[C@H](COc3ccc(NC(=O)c4cccs4)cc3C(=O)N2C)O1 | 2.44% |
| CC(C)NC(=O)N(C)C[C@H]1Oc2ccc(NC(=O)CCC(F)(F)F)cc2CC(=O)N([C@@H](C)CO)C[C@@H]1C | -3.69% |
| C[C@H]1CN([C@@H](C)CO)S(=O)(=O)c2ccc(C3=CCCC3)cc2O[C@@H]1CN(C)Cc1ccccc1 | 1.2% |
| c1ccc(CCc2ccccn2)cc1 | 16.6% |
| O=C(NCCCn1ccnc1)c1ccccc1F | -2.18% |
| COc1cccc(NC(=O)N(C)C[C@H]2Oc3ncc(C4=CCCCC4)cc3C(=O)N([C@H](C)CO)C[C@H]2C)c1 | 6.32% |
| Cc1nn(-c2ccc([N+](=O)[O-])cc2)c(N)c1-c1ccccc1 | 49.1% (active) |
| CN(C)C(CNC(=O)c1cc2ccccc2o1)c1ccccc1 (stereo not given) | 7.21% |
| C[C@@H]1CN([C@H](C)CO)C(=O)c2cc(-c3ccncc3)cnc2O[C@H]1CN(C)C | 2.47% |
| CCOC(=O)CN1C(=O)C(=O)c2cc(C)ccc21 | -5.46% |
